Experimental data from the supplement of paper PMC6555819.

Columns and labels:
Experiment in all cases: PBM binding z-score (relative to random genomic background probes); higher = stronger binding; sequences stand for … in GC…GCGATTGACAGCGTAGAATGAAGG
[1] = tested on: FXR:RXRa (NR concentration 270 nM, RXRa partner concentration 90 nM)
Summary of the method: (§1)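 Binding z-scores take random background probes as their reference. They come from custom Agilent 4×180K protein-binding microarrays incubated 1 h with ligand-free nuclear receptor dimers, with antibodies against each partner (one per run) detecting binding. Scanned fluorescence was regression-normalized.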

[2] = tested on: LXRa:RXRa (NR concentration 270 nM, RXRa partner concentration 90 nM)
Summary of the method: as §1

[3] = tested on: LXRa homodimer (NR concentration 270 nM)
Summary of the method: as §1

[4] = tested on: LXRb:RXRa (NR concentration 270 nM, RXRa partner concentration 90 nM)
Summary of the method: as §1

[5] = tested on: LXRb homodimer (NR concentration 270 nM)
Summary of the method: as §1

[6] = tested on: PPARa:RXRa (NR concentration 270 nM, RXRa partner concentration 90 nM)
Summary of the method: as §1

[7] = tested on: PPARg:RXRa (NR concentration 180 nM, RXRa partner concentration 90 nM)
Summary of the method: as §1

[8] = tested on: PPARg:RXRa 270nM:90nM, anti-RXR (NR concentration 270 nM, RXRa partner concentration 90 nM)
Summary of the method: as §1

[9] = tested on: PPARg:RXRa 30nM:10nM, anti-RXR (NR concentration 30 nM, RXRa partner concentration 10 nM)
Summary of the method: as §1

[10] = tested on: PPARg:RXRa 90nM:30nM, anti-RXR (NR concentration 90 nM, RXRa partner concentration 30 nM)
Summary of the method: as §1

[11] = tested on: PPARg:RXRa DBDmut IVT, anti-RXR (DBD mutation: RXRa K156A/R161A, NR concentration 270 nM, RXRa partner concentration 90 nM)
Summary of the method: as §1

[12] = tested on: PPARg:RXRa IVT, anti-PPARg (NR concentration 270 nM, RXRa partner concentration 90 nM)
Summary of the method: as §1

[13] = tested on: PPARg DBDmut:RXRa IVT, anti-PPARg (DBD mutation: PPARg1 K132A/R137A, NR concentration 270 nM, RXRa partner concentration 90 nM)
Summary of the method: as §1

[14] = tested on: PPARg DBDmut IVT, anti-PPARg (DBD mutation: PPARg1 K132A/R137A, NR concentration 270 nM)
Summary of the method: as §1

[15] = tested on: PPARg homodimer (NR concentration 180 nM)
Summary of the method: as §1

[16] = tested on: PXR:RXRa (NR concentration 270 nM, RXRa partner concentration 90 nM)
Summary of the method: as §1

[17] = tested on: PXR homodimer (NR concentration 270 nM)
Summary of the method: as §1

[18] = tested on: RARa:RXR (NR concentration 270 nM, RXRa partner concentration 90 nM)
Summary of the method: as §1

[19] = tested on: RARa homodimer (NR concentration 270 nM)
Summary of the method: as §1

[20] = tested on: RARb:RXRa (NR concentration 270 nM, RXRa partner concentration 90 nM)
Summary of the method: as §1

Sequence	PBM binding z-score [1]	PBM binding z-score [2]	PBM binding z-score [3]	PBM binding z-score [4]	PBM binding z-score [5]	PBM binding z-score [6]	PBM binding z-score [7]	PBM binding z-score [8]	PBM binding z-score [9]	PBM binding z-score [10]	PBM binding z-score [11]	PBM binding z-score [12]	PBM binding z-score [13]	PBM binding z-score [14]	PBM binding z-score [15]	PBM binding z-score [16]	PBM binding z-score [17]	PBM binding z-score [18]	PBM binding z-score [19]	PBM binding z-score [20]
CCTAGTTGGTCAGCAGGTCACACACCGGATATGA	1.89	1.8	1.16	2	0.372	2.85	2.27	2.51	0.854	1.83	1.7	2.95	-0.32	0.126	2.23	2.42	0.562	3.23	1.34	2.75
CGACCAAGGTCATAGGAGGTCAGTGAAGACAGAT	7.7	7.58	4.51	5.89	0.466	5.7	6.04	5.91	2.45	4.68	3.37	4.52	0.399	-0.258	5.37	6.88	4.39	6.18	2.16	5.22
CGAACGAGGGCATGACTTGATAGCAAATGCCGAT	0.404	0.369	-0.781	0.0827	-0.668	1.26	1.28	0.865	-0.352	0.26	2.69	1.81	-0.27	-0.449	-0.43	0.219	-0.361	0.614	-0.682	2.01
CAAACTAGGGCACGAAAGGTCAAAGTCGAATGAC	5.64	6.93	6.08	5.54	1.5	6.49	8.39	7.22	5.17	7.03	7.59	8.38	2.22	0.682	2.46	5.93	1.28	6.53	1.46	4.98
ACTGACAGGTGATGAAGGTAACTCAGGCTATCAT	-0.15	-0.398	-0.445	-0.455	-0.408	-0.0489	0.472	0.0848	0.0417	0.219	0.252	0.675	0.404	-0.0306	-0.378	-0.393	-0.233	-0.039	0.284	0.224
ATATGTATGTTAAGGGTCATTCAGGTTGGTTCGC	4.05	4.15	3.41	4.46	1.5	5.66	8.29	7.83	8.13	8.7	3.13	4.91	2.02	1.65	2.83	4.73	2.03	4.22	1.18	3.31
CGAACGTGGGCATGAGTTGATAGCAAATGCCGAT	-0.892	-0.876	-1.04	-0.998	-1.27	-1.82	0.51	-0.55	-0.697	-0.428	-0.469	-0.859	-1.14	-1.08	-1.28	-0.855	-0.719	-1.12	-0.791	-0.401
TCATATAGGTAAACAGGTGAAAGTCCGTAAGTTA	0.771	1.07	0.337	0.884	0.0234	2.39	2.99	3.77	4.16	3.87	4.87	4.6	1.08	0.871	1.31	0.894	0.216	1.3	1.12	0.78
TCTAGCAGGCCAGAGGGTCAGTCAAGAGGTACGG	0.425	0.152	-0.884	0.413	-1.51	1.35	0.768	1.81	1.49	1.68	0.768	0.496	-0.553	-1.25	0.21	0.465	-0.829	0.985	-0.753	1.77
CAAACTAGGTAACGAAAGGTCAAAGTCGAATGAC	4.96	7.4	6.74	6.41	2.26	5.8	6.82	6.42	3.66	5.76	7.04	6.76	1.27	1.33	3.34	5.5	1.94	5.55	2.01	4.38
CCTTACGGGTCGCGAGGTTATAGCACGACGAGCG	2.87	1.99	-0.147	1.82	-0.455	3.61	1.91	2.15	0.056	0.872	0.357	1.14	-0.25	-0.857	1.41	2.63	-0.189	3.62	-0.132	2.23
TCAGACTGGTGAAGGTAACTCAGGTACGCAGTCG	-0.62	0.98	-0.387	0.192	-1.07	0.467	0.185	1.29	2.82	1.98	1.41	0.112	-0.324	-0.759	-0.234	0.0294	-0.386	0.305	-0.373	-0.0149
TCTAGTTGGTCACGGAGGTTACACACGACGGGTA	1.01	1.19	0.54	1.12	0.211	1.96	1.7	2.35	3.22	2.73	2.33	2.95	0.625	0.671	1.64	1.53	0.58	1.77	0.623	2.42
CCGAGTAGGTTCTGGGGCATTCAGGCAACGGTGA	-0.196	-0.351	-0.153	-0.391	-0.906	0.158	-0.108	0.645	-0.76	0.156	1.08	1.69	-1.23	-1.34	0.223	-0.868	-0.237	-0.69	-0.226	0.00361
